Laboratory results as given in the antibiotic and cytotoxicity screens of Wong et al. (2023).
Out of some 39,000 compounds screened, about 1,500 (3.8%) were called active. Only a selection was taken, and actives are over-represented in it overall.

These compounds were tested on HSkMC (human skeletal muscle cells) (assay: cytotoxicity call (relative viability < 0.9)). Details: 10 µM.
`COc1ccc(CN(C)C[C@H]2Oc3c(NC(=O)Nc4ccc(C(F)(F)F)cc4)cccc3C(=O)N([C@@H](C)CO)C[C@H]2C)cc1` was tested, and the cytotoxicity call was “inactive”. In the case of `C[C@H](CO)N1C[C@H](C)[C@@H](CN(C)Cc2ccc(Cl)c(Cl)c2)Oc2c(NC(=O)Nc3ccc4c(c3)OCO4)cccc2C1=O`, the cytotoxicity call was “active”. For `C[C@H](CO)N1C[C@H](C)[C@@H](CN(C)C(=O)Nc2cccc3ccccc23)OCCCC[C@H](C)Oc2ccc(NS(=O)(=O)c3cccs3)cc2C1=O`, the cytotoxicity call was “active”. `C[C@H](CO)N1C[C@H](C)[C@@H](CN(C)Cc2ccc(C(F)(F)F)cc2)Oc2ccc(NC(=O)Nc3ccc4c(c3)OCO4)cc2CC1=O` was tested, and the cytotoxicity call was “active”. In the case of `COc1ccc(S(=O)(=O)Nc2ccc3c(c2)C(=O)N([C@@H](C)CO)C[C@H](C)[C@H](CN(C)C(=O)c2ccccc2)OCCCC[C@@H](C)O3)cc1`, the cytotoxicity call was “inactive”. For `COc1ccc(C(=O)CO)cc1`, the cytotoxicity call was “inactive”. In the case of `C[C@H]1CN([C@@H](C)CO)C(=O)c2cc(NC(=O)Nc3ccc(C(F)(F)F)cc3)ccc2O[C@H]1CN(C)C(=O)Nc1ccc(F)cc1`, the cytotoxicity call was “inactive”. With `C[C@H]1CCCCO[C@H](CN(C)C(=O)Nc2ccc3c(c2)OCO3)[C@@H](C)CN([C@@H](C)CO)C(=O)c2cc(NS(=O)(=O)c3ccccc3)ccc2O1` the cytotoxicity call was “inactive”. In the case of `COC1=C2C[C@@H](C)C[C@H](OC)[C@H](O)[C@@H](C)/C=C(\C)[C@H](OC(N)=O)[C@@H](OC)/C=C\C=C(/C)C(=O)NC(=CC1=O)C2=O`, the cytotoxicity call was “inactive”. `CN1C(=O)c2cc(NC(=O)Cc3cccs3)ccc2OC[C@H]2O[C@H](CC(=O)NCCCN3CCOCC3)CC[C@@H]21` was tested, and the cytotoxicity call was “inactive”. `C=CCC[C@@H](Cc1ccc(F)cc1)C(=O)O[C@@H](CNC(=O)[C@@H](CC=C)CC(=O)N[C@H](CO)Cc1ccccc1)c1ccccc1` was tested, and the cytotoxicity call was “inactive”. In the case of `C=CCNC(=O)[C@H]1[C@@H]2C(=O)O[C@@H](c3ccccc3)[C@@H](c3ccccc3)N2[C@@H](c2ccccc2OCCO)[C@]12C(=O)Nc1ccc(C#CC3=CCCCC3)cc12`, the cytotoxicity call was “active”. `C[C@H]1CN([C@@H](C)CO)C(=O)c2cc(NC(=O)Nc3ccccc3)ccc2O[C@H]1CN(C)C(=O)Nc1ccc(C(F)(F)F)cc1` was tested, and the cytotoxicity call was “inactive”. With `Cc1cccnc1[C@H](c1ccc(F)cc1)N(C)C(=O)C1CCN(CCOc2ccc(Cl)cc2Cl)CC1` the cytotoxicity call was “active”. With `C[C@H]1CN([C@@H](C)CO)C(=O)c2cccc(NC(=O)Nc3ccc(C(F)(F)F)cc3)c2O[C@@H]1CN(C)C(=O)Nc1ccc2c(c1)OCO2` the cytotoxicity call was “active”. With `COCCN1CCC(N(Cc2ccc(-c3ccc(C(F)(F)F)cc3)cc2)C(=O)Cn2c(SCc3cccc(F)c3F)cc(=O)c3ccccc32)CC1` the cytotoxicity call was “active”. For `C[C@H]1CN([C@@H](C)CO)S(=O)(=O)c2ccc(C#CC(C)(C)O)cc2O[C@H]1CN(C)C(=O)C1CCCCC1`, the cytotoxicity call was “inactive”. With `C[C@@H]1CCCCO[C@H](CN(C)Cc2ccc3c(c2)OCO3)[C@H](C)CN([C@H](C)CO)C(=O)c2cc(NC(=O)Nc3ccccc3)ccc2O1` the cytotoxicity call was “inactive”. In the case of `C[C@H](CO)N1C[C@H](C)[C@@H](CN(C)Cc2ccc(C(F)(F)F)cc2)Oc2ccc(NC(=O)Cc3cn(C)c4ccccc34)cc2C1=O`, the cytotoxicity call was “inactive”. `COc1ccc(NC(=O)Nc2cccc3c2O[C@@H](CN(C)C(=O)Nc2cccc4ccccc24)[C@@H](C)CN([C@@H](C)CO)C3=O)cc1` was tested, and the cytotoxicity call was “inactive”. `O=C(NCCN1CCOCC1)c1cccs1` was tested, and the cytotoxicity call was “inactive”. For `CN1C(=O)c2cc(NC(=O)c3ccc(C(F)(F)F)cc3)ccc2OC[C@@H]2O[C@@H](CC(=O)NC3Cc4ccccc4C3)CC[C@@H]21`, the cytotoxicity call was “inactive”. For `Cc1ccc(NC(=O)Nc2cc(C(F)(F)F)ccc2F)cc1Nc1ccc2c(c1)NC(=O)/C2=C\c1ccc[nH]1`, the cytotoxicity call was “active”. For `C[C@H](CO)N1C[C@H](C)[C@H](CN(C)C(=O)Nc2ccc(C(F)(F)F)cc2)OCCCC[C@H](C)Oc2ccc(NC(=O)NC3CCCCC3)cc2C1=O`, the cytotoxicity call was “inactive”. `COc1cc([C@@H]2c3cc4c(cc3[C@@H](O[C@@H]3O[C@@H]5CO[C@@H](C)O[C@H]5[C@H](O)[C@H]3O)[C@H]3COC(=O)[C@H]23)OCO4)cc(OC)c1O` was tested, and the cytotoxicity call was “active”. With `Oc1cccc(c1)/C/1=C/2\CC/C(=C(\c3cccc(c3)O)c3ccc([nH]3)/C(=C\3/C=CC(=N3)/C(=C\3/C=CC1=N3)c1cccc(c1)O)c1cccc(c1)O)N2` the cytotoxicity call was “active”. In the case of `Cc1ccc(S(=O)(=O)Nc2ccc3c(c2)C(=O)N([C@@H](C)CO)C[C@H](C)[C@@H](CN(C)Cc2ccc(Cl)c(Cl)c2)O3)cc1`, the cytotoxicity call was “active”. In the case of `COc1ccc(-c2cnc3c(c2)C(=O)N([C@H](C)CO)C[C@@H](C)[C@H](CN(C)C(=O)Cc2cccnc2)O3)cc1`, the cytotoxicity call was “inactive”. In the case of `C[C@H](CO)N1C[C@H](C)[C@H](CN(C)Cc2ccc(-c3ccccc3)cc2)Oc2ccc(NC(=O)Nc3ccc(C(F)(F)F)cc3)cc2C1=O`, the cytotoxicity call was “active”. In the case of `C[C@@H]1CCCCO[C@H](CN(C)C(=O)Nc2cccc3ccccc23)[C@H](C)CN([C@@H](C)CO)C(=O)c2cc(NS(=O)(=O)c3cn(C)cn3)ccc2O1`, the cytotoxicity call was “inactive”. With `C[C@H](CO)N1C[C@H](C)[C@H](CN(C)S(=O)(=O)c2ccccc2)Oc2ccc(NC(=O)Cn3cnnn3)cc2CC1=O` the cytotoxicity call was “inactive”. In the case of `C[C@@H]1CN([C@H](C)CO)C(=O)c2cc(NS(=O)(=O)c3ccc(Cl)cc3)ccc2O[C@@H](C)CCCCO[C@H]1CN(C)C(=O)Nc1ccc(C(F)(F)F)cc1`, the cytotoxicity call was “active”. In the case of `Cc1ccccc1-c1ccc2c(c1)O[C@H](CN(C)C(=O)Nc1ccc(C(F)(F)F)cc1)[C@H](C)CN([C@@H](C)CO)S2(=O)=O`, the cytotoxicity call was “inactive”. For `CC[C@@H](C)N1C(=O)CC[C@H]1C(=O)O`, the cytotoxicity call was “inactive”. `COc1ccc2c3c(n(c2c1)C)[C@H](CO)N(C[C@]13CCN(CC1)C(=O)CN1CCOCC1)C(=O)Nc1ccc(cc1)F` was tested, and the cytotoxicity call was “inactive”. `C[C@H]1CN([C@@H](C)CO)C(=O)c2c(c3ccccc3n2C)-c2ccccc2CO[C@H]1CN(C)C(=O)c1ccc(F)cc1` was tested, and the cytotoxicity call was “inactive”. In the case of `C[C@@H]1CN([C@@H](C)CO)C(=O)c2cc(NS(=O)(=O)c3cccs3)ccc2O[C@@H](C)CCCCO[C@H]1CN(C)C(=O)Cc1ccccc1`, the cytotoxicity call was “inactive”. For `CC(C=CC=C(C)C=CC(=O)C1(C)CC(O)CC1(C)C)=CC=CC=C(C)C=CC=C(C)C=CC1=C(C)CC(O)CC1(C)C` (configuration not stated), the cytotoxicity call was “inactive”. With `Cc1ccc(S(=O)(=O)N[C@@H]2CC[C@H](CC(=O)NCc3ccc(Cl)c(Cl)c3)O[C@H]2CO)cc1` the cytotoxicity call was “inactive”. For `C[C@@H]1CN([C@H](C)CO)C(=O)c2cc(NS(C)(=O)=O)ccc2O[C@@H]1CN(C)C(=O)NC1CCCCC1`, the cytotoxicity call was “inactive”. For `C[C@H](CO)N1C[C@H](C)[C@H](CN(C)Cc2ccncc2)Oc2ccc(NC(=O)Nc3cccc4ccccc34)cc2CC1=O`, the cytotoxicity call was “active”. In the case of `C[C@@H]1CN([C@H](C)CO)C(=O)c2cc(C#Cc3ccccc3F)cnc2O[C@@H]1CN(C)C(=O)c1ccc2c(c1)OCO2`, the cytotoxicity call was “inactive”. `C[C@@H]1CCCCO[C@@H](CN(C)C(=O)CCC(F)(F)F)[C@H](C)CN([C@@H](C)CO)C(=O)c2cc(NS(=O)(=O)c3ccccc3)ccc2O1` was tested, and the cytotoxicity call was “inactive”. For `CN1C(=O)c2cc(NC(=O)Nc3ccccc3F)ccc2OC[C@H]2O[C@@H](CC(=O)Nc3cccc(Cl)c3)CC[C@@H]21`, the cytotoxicity call was “inactive”. For `O=C(C[C@@H]1CC[C@@H](NC(=O)Cc2ccccn2)[C@H](CO)O1)NCCc1ccncc1`, the cytotoxicity call was “inactive”. In the case of `Cc1cc(C)n2nc(N)nc2n1`, the cytotoxicity call was “inactive”. For `C[C@H]1CCCCO[C@H](CN(C)C(=O)C2CCCCC2)[C@@H](C)CN([C@@H](C)CO)C(=O)c2cc(NS(=O)(=O)c3ccc(Cl)cc3)ccc2O1`, the cytotoxicity call was “active”. With `CCCCc1nc(-c2ccc(OCCCN(CC)CC)cc2)cn1-c1ccc(Oc2ccc(Cl)cc2)cc1` the cytotoxicity call was “active”. `C[C@@H]1CCCCO[C@@H](CN(C)C(=O)Nc2cccc3ccccc23)[C@H](C)CN([C@@H](C)CO)C(=O)c2cc(NC(=O)NC3CCCCC3)ccc2O1` was tested, and the cytotoxicity call was “inactive”. With `Cc1ccc(S(=O)(=O)N(C)C[C@@H]2Oc3c(NS(=O)(=O)c4ccccc4)cccc3C(=O)N([C@@H](C)CO)C[C@H]2C)cc1` the cytotoxicity call was “inactive”. In the case of `C[C@@H]1CN([C@H](C)CO)C(=O)c2cc(NS(=O)(=O)c3cccs3)ccc2O[C@@H]1CN(C)Cc1ccc(-c2ccccc2)cc1`, the cytotoxicity call was “active”. With `O=C(C[C@H]1CC[C@H]2[C@@H](COC[C@@H](O)CN2S(=O)(=O)c2ccccc2)O1)N1CCc2ccccc2C1` the cytotoxicity call was “inactive”. With `CC(C)c1ccccc1Cc1cc(C(=O)Nc2ccc(S(=O)(=O)c3ccccc3C(C)(C)C)cc2)c(O)c(O)c1O` the cytotoxicity call was “active”. For `CN(C)C(=O)C[C@@H]1CC[C@@H]2[C@H](COC[C@H](O)CN2S(=O)(=O)c2ccc(Oc3ccccc3)cc2)O1`, the cytotoxicity call was “inactive”. In the case of `CC(C)[Si]1(C(C)C)OCc2cc(-c3ccc(-c4ccc(Cl)c(Cl)c4)o3)nc(CCc3ccccc3)c21`, the cytotoxicity call was “inactive”. In the case of `CC(C)NC(=O)Nc1ccc2c(c1)CC(=O)N([C@H](C)CO)C[C@@H](C)[C@H](CN(C)S(=O)(=O)c1ccc(Cl)cc1)O2`, the cytotoxicity call was “inactive”. With `C[C@H]1CN([C@@H](C)CO)C(=O)c2cccc(NC(=O)c3nc4ccccc4s3)c2O[C@@H]1CN(C)Cc1ccc(C(F)(F)F)cc1` the cytotoxicity call was “active”. In the case of `C[C@H]1CN([C@@H](C)CO)C(=O)c2cc(Br)cnc2O[C@H]1CN(C)S(=O)(=O)c1cccs1`, the cytotoxicity call was “inactive”. In the case of `C[C@@H]1CCCCO[C@@H](CN(C)C(=O)c2ccccc2)[C@@H](C)CN([C@H](C)CO)C(=O)c2cc(NC(=O)Cc3ccccc3)ccc2O1`, the cytotoxicity call was “inactive”. `C[C@@H]1CN([C@@H](C)CO)C(=O)c2cc(NS(=O)(=O)c3ccccc3)ccc2O[C@H]1CN(C)Cc1ccc(-c2ccccc2)cc1` was tested, and the cytotoxicity call was “inactive”. For `COc1ccc(NC(=O)Nc2ccc3c(c2)CC(=O)N([C@H](C)CO)C[C@H](C)[C@@H](CN(C)Cc2ccc(Cl)c(Cl)c2)O3)cc1`, the cytotoxicity call was “inactive”. `C[C@@H]1CCCCO[C@@H](CN(C)S(=O)(=O)c2ccc(Cl)cc2)[C@H](C)CN([C@@H](C)CO)C(=O)c2cc(NC(=O)Nc3cccc4ccccc34)ccc2O1` was tested, and the cytotoxicity call was “inactive”. With `COc1ccc(S(=O)(=O)Nc2ccc3c(c2)C(=O)N([C@@H](C)CO)C[C@@H](C)[C@H](CN(C)S(C)(=O)=O)O3)cc1` the cytotoxicity call was “inactive”. `COc1ccccc1CNC(=O)C[C@@H]1C[C@H]2c3cc(NC(=O)C4CCOCC4)ccc3O[C@H]2[C@@H](CO)O1` was tested, and the cytotoxicity call was “inactive”. In the case of `C[C@@H]1CCCCO[C@H](CN(C)C(=O)c2ccccc2)[C@@H](C)CN([C@@H](C)CO)C(=O)c2cc(NS(=O)(=O)c3cccs3)ccc2O1`, the cytotoxicity call was “inactive”. For `C[C@@H]1CN([C@H](C)CO)C(=O)c2cc(NS(=O)(=O)c3ccc(F)cc3)ccc2O[C@@H](C)CCCCO[C@H]1CN(C)Cc1ccc(Cl)c(Cl)c1`, the cytotoxicity call was “inactive”. `C[C@@H]1CN([C@@H](C)CO)C(=O)c2c(c3ccccc3n2C)-c2ccccc2CO[C@H]1CN(C)S(=O)(=O)c1cn(C)cn1` was tested, and the cytotoxicity call was “inactive”.
